Experiments:
Assay in all cases: log2 ratio of Biotin-Ahx-Ub-VS probe labelling (fragment/DMSO); higher = less target engagement (more negative = stronger competition), active = hit call of the paper (q ≤ 0.05, log2 ratio ≤ -1)
Details in all cases: compound concentration: 200 uM; treatment time: 3 h
USP19 = target: T1, USP19 (UniProt O94966)
T1 sequence (whole entry): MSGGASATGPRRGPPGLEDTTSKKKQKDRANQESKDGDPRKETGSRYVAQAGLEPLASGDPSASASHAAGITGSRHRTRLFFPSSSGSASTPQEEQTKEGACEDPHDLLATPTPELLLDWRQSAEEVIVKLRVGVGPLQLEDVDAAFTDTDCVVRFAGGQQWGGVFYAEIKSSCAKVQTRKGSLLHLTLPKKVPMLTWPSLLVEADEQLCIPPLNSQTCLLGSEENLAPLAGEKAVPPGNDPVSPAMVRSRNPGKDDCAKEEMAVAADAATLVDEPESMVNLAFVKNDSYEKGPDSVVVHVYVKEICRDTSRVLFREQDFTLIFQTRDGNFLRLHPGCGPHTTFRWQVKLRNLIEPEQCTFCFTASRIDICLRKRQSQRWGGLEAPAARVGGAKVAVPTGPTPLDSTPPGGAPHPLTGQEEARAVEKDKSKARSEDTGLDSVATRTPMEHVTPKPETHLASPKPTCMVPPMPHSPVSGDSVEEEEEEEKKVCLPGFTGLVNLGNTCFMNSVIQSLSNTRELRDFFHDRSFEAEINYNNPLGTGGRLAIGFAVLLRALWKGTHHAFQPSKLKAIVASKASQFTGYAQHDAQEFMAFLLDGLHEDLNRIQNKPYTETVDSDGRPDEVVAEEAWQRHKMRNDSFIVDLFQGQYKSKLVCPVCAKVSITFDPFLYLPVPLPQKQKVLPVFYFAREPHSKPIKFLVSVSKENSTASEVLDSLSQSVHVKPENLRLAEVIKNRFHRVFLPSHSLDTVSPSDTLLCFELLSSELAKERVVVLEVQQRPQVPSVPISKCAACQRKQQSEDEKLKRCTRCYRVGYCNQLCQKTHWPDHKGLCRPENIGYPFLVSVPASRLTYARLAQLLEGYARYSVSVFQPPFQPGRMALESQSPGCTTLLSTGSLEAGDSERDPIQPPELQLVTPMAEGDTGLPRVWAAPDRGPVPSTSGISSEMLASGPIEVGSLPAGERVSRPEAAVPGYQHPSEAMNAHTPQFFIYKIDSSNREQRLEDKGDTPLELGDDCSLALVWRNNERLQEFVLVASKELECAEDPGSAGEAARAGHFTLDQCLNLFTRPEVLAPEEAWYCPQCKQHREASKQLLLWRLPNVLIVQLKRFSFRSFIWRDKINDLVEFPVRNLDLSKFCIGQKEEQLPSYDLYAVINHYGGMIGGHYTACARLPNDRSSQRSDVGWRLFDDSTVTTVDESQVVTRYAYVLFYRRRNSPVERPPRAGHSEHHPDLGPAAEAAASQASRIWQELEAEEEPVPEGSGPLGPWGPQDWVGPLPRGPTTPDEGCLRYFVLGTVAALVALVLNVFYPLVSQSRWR
In short: (§1)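 Triplicate samples of HEK293T lysate, 495 µg each, received fragment at 200 µM or vehicle for 3 h, followed by Biotin-Ahx-Ub-VS (0.5 µM final) for 1 h. After NeutrAvidin enrichment of labelled DUBs and LysC/trypsin digestion, peptides were run by diaPASEF LC-MS/MS. The values are average log2 fragment/vehicle ratios from global-median-normalised Spectronaut label-free quantities, tested by unpaired t-test on proteins having ≥2 unique peptides.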

USP24 = USP24 (UniProt Q9UPU5)
Chain of USP24 (Q9UPU5 whole entry): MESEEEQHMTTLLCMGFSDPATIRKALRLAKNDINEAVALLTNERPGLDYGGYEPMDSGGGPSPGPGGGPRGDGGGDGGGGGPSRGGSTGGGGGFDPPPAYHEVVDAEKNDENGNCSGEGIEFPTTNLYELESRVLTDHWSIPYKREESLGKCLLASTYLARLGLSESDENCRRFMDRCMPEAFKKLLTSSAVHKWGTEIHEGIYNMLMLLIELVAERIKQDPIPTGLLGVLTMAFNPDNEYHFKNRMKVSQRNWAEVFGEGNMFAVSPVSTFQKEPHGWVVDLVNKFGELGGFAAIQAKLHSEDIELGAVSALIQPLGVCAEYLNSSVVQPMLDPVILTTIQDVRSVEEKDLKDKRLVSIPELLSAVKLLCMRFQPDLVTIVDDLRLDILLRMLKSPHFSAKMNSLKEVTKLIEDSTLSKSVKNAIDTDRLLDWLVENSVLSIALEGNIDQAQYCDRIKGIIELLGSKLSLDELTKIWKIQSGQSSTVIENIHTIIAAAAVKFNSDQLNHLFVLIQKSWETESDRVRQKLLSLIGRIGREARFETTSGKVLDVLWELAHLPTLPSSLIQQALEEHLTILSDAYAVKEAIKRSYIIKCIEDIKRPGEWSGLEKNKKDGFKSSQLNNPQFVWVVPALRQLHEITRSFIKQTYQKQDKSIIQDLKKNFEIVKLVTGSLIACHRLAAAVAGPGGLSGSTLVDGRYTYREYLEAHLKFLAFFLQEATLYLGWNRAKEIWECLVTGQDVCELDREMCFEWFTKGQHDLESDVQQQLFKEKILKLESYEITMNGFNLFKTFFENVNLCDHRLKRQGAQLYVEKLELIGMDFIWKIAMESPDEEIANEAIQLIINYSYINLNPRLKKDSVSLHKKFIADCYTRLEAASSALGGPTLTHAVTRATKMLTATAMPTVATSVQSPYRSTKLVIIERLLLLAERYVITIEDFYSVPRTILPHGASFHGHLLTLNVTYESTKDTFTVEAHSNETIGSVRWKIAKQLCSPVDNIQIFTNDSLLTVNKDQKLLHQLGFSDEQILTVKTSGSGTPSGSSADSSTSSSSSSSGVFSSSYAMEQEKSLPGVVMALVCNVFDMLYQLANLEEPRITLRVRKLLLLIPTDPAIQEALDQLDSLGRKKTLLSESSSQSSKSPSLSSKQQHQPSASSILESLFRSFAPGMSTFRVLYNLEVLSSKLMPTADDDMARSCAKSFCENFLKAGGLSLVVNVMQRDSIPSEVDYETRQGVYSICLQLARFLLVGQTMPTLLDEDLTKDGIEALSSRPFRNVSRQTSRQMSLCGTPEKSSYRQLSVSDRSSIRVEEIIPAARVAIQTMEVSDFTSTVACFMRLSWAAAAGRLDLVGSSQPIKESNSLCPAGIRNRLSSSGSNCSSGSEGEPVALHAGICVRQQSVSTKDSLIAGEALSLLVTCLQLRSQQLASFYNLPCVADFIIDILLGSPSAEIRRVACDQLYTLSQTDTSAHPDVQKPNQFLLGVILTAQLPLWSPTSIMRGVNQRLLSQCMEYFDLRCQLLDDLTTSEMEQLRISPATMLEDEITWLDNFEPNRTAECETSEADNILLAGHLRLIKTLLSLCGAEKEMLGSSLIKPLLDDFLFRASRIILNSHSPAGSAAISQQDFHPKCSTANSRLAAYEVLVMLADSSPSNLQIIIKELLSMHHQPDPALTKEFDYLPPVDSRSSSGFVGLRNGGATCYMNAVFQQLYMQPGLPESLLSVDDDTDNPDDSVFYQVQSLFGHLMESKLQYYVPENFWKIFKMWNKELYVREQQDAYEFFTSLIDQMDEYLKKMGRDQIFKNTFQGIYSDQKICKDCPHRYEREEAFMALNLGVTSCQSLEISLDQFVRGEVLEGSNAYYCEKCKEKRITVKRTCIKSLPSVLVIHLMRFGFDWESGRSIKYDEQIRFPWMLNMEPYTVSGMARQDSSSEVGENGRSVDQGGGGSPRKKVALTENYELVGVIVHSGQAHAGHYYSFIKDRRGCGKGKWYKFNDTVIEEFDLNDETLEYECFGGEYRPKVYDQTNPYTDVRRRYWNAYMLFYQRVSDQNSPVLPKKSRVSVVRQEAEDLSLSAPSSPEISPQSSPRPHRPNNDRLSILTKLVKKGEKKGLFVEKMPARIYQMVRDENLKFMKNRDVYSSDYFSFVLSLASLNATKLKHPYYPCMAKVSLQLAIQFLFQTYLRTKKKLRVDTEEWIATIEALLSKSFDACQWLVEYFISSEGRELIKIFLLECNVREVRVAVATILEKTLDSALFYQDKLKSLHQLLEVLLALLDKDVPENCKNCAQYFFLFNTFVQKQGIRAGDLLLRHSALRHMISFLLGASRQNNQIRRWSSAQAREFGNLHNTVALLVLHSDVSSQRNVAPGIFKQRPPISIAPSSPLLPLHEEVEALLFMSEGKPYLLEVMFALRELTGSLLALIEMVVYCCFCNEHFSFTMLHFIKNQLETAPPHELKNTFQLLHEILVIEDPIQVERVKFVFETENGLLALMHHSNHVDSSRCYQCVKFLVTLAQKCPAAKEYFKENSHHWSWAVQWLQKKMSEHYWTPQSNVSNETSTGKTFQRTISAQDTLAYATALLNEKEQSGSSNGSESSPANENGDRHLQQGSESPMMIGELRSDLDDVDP
In short: as §1

USP25 = target: T2, USP25 (UniProt Q9UHP3)
T2 sequence (whole entry): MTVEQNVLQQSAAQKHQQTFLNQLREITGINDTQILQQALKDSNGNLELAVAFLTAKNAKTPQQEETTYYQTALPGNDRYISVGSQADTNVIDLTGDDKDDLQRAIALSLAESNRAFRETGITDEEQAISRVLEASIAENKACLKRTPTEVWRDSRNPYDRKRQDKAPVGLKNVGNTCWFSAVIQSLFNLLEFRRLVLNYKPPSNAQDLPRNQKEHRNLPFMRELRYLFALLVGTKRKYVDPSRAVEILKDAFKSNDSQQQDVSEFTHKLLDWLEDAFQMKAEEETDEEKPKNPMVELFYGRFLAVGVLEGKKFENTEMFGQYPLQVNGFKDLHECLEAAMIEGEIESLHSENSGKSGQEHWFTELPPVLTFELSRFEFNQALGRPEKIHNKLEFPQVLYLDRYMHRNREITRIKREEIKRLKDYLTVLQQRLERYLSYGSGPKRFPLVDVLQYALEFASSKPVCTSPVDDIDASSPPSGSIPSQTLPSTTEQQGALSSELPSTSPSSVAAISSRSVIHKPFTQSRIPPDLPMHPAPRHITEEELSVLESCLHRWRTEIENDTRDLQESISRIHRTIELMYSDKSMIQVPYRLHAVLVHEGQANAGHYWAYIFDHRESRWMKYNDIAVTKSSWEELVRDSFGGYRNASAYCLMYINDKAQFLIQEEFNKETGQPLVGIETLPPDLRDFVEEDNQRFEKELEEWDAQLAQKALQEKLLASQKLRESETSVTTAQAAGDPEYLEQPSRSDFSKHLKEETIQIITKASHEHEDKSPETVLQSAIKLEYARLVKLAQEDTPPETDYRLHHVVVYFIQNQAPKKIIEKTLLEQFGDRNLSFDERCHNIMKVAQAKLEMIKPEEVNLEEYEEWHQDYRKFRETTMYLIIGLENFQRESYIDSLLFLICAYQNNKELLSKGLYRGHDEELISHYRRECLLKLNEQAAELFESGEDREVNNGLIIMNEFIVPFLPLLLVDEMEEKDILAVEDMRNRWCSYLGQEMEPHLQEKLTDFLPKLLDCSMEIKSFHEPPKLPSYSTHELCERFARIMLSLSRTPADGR
In short: as §1

USP28 = target: T3, USP28 (UniProt Q96RU2)
T3 sequence (whole entry): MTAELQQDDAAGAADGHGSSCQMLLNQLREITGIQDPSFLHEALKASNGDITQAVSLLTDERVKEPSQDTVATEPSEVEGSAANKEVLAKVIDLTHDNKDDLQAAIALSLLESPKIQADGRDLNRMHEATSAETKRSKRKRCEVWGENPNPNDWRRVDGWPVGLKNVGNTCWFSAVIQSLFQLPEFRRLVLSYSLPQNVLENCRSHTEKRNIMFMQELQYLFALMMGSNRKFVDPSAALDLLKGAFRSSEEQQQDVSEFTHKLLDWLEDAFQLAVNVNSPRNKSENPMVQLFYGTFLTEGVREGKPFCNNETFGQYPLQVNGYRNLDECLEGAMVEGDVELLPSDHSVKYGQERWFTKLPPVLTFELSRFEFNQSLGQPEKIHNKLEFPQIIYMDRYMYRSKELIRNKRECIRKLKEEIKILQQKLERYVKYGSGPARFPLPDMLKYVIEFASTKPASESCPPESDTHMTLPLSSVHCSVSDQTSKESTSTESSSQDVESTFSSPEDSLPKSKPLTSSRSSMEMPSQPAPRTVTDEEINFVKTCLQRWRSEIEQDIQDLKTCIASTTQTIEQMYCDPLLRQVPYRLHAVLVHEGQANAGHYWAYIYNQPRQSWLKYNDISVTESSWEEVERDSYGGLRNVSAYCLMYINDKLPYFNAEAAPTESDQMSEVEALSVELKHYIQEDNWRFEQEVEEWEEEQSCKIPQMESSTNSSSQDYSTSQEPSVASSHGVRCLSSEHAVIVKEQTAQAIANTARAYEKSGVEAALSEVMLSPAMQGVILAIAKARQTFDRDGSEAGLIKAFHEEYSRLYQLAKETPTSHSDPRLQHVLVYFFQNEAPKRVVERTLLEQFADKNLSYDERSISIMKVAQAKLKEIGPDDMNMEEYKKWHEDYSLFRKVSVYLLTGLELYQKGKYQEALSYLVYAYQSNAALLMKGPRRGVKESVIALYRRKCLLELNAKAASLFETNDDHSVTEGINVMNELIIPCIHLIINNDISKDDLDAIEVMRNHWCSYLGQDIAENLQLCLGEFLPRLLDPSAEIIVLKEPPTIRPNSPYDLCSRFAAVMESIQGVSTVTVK
In short: as §1

Measured: log2 ratio of Biotin-Ahx-Ub-VS probe labelling

CC(NC(=O)CCl)c1noc(Cc2ccccc2)n1 (centres undefined)
inactive: USP19 -0.307 | USP24 -0.498 | USP25 -0.593 | USP28 -0.789
